Experimental data: PubChem BioAssay AID1159580 (chemical genetic matrix, 2015)
Values joined by “and” are separate entries in the source; they are usually repeats but may differ in a detail not shown here. Equal entries are not always repeated. In all, about 5,500 compounds went through this assay and about 2,000 (36%) were called active. Inconclusive results (about 18%) are left out. Cut-off read from the data, not from the text of the source: active = normalized growth mostly below about 0.91 (no sharp cut-off); inconclusive = no clear call, values can overlap the other calls; inactive = mostly above about 0.92. The list shows a part of the results.

Test: chemical genetic growth profiling, strain panel (AID 1159580);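 note: tested at 20 µM; growth read once vehicle control cultures reached saturation at 30 °C; 1 = growth at the plate median or of vehicle wells; lower values mean less growth of the strain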
Conditions: S. cerevisiae deletion strains, growth OD

Measured: normalized growth

O=C(O)c1cc2cc(F)ccc2[nH]1
inactive: locus YAL013W, strain DEP1, hits give low values 1 | locus YAL021C, strain ccr4, hits give low values 0.961 | locus YAL026C, strain drs2, hits give low values 0.992 | locus YAL030W, strain snc1, hits give low values 0.998 | locus YAL040C, strain CLN3, hits give low values 0.969 | locus YBL061C, strain skt5, hits give low values 0.99 | locus YBR009C, strain hhf1, hits give low values 1.01 | locus YBR021W, strain FUR4, hits give low values 0.99 | locus YBR023C, strain chs3, hits give low values 0.996 | locus YBR171W, strain sec66, hits give low values 0.97 | locus YBR229C, strain ROT2, hits give low values 0.982 | locus YBR231C, strain swc5, hits give low values 0.991 | locus YBR279W, strain paf1, hits give low values 0.976 | locus YCL011C, strain gbp2, hits give low values 0.975 | locus YCL016C, strain dcc1, hits give low values 0.994 | locus YCL029C, strain bik1, hits give low values 1.02 | locus YCL061C, strain MRC1 (second series), hits give low values 0.99 | locus YCL061C, strain MRC1, hits give low values 0.971 | locus YCL069W, strain vba3, hits give low values 0.975 | locus YCR088W, strain abp1, hits give low values 0.971 | locus YDL005C, strain med2, hits give low values 0.97 | locus YDL035C, strain GPR1, hits give low values 1.02 | locus YDL040C, strain nat1, hits give low values 0.979 | locus YDL074C, strain BRE1, hits give low values 1.03 | locus YDL101C, strain DUN1, hits give low values 1.02 | locus YDL134C, strain PPH21, hits give low values 1.01 | locus YDL185W, strain tfp1, hits give low values 1.01 | locus YDL192W, strain arf1, hits give low values 1.02 | locus YDR001C, strain nth1, hits give low values 0.978 | locus YDR069C, strain doa4, hits give low values 1 | locus YDR101C, strain arx1, hits give low values 1.01 | locus YDR137W, strain rgp1, hits give low values 0.968 | locus YDR150W, strain NUM1, hits give low values 1.01 | locus YDR159W, strain sac3, hits give low values 0.995 | locus YDR162C, strain NBP2, hits give low values 1.02 | locus YDR195W, strain ref2 0.966 | locus YDR297W, strain sur2, hits give low values 0.975 | locus YDR318W, strain mcm21, hits give low values 1.02 | locus YDR334W, strain swr1, hits give low values 0.945 | locus YDR335W, strain msn5, hits give low values 0.99 | locus YDR388W, hits give low values 1.01 | locus YDR392W, strain spt3, hits give low values 0.933 | locus YDR502C, strain sam2, hits give low values 1.02 | locus YEL003W, strain gim4, hits give low values 0.978 | locus YEL037C, strain rad23, hits give low values 0.981 | locus YEL061C, strain CIN8 (second series), hits give low values 0.979 | locus YEL061C, strain CIN8, hits give low values 1.01 | locus YER002W, strain NOP16, hits give low values 0.966 | locus YER015W, strain faa2, hits give low values 0.981 | locus YER016W, strain bim1, hits give low values 0.994 | locus YER110C, hits give low values 1.02 | locus YER111C, strain swi4, hits give low values 1.01 | locus YER155C, strain BEM2 (second series), hits give low values 0.993 | locus YER155C, strain BEM2, hits give low values 1 | locus YER167W, strain BCK2, hits give low values 1.01 | locus YFR010W, strain ubp6, hits give low values 0.978 | locus YGL078C, strain dbp3, hits give low values 1.01 | locus YGL086W, strain mad1, hits give low values 1.02 | locus YGL167C, strain pmr1, hits give low values 0.982 | locus YGL173C, strain kem1, hits give low values 0.987 | locus YGL227W, strain vid30, hits give low values 0.989 | locus YGL240W, strain doc1, hits give low values 1.01 | locus YGL248W, strain PDE1, hits give low values 1.01 | locus YGL253W, strain hxk2, hits give low values 1 | locus YGR078C, strain PAC10, hits give low values 0.984 | locus YGR135W, strain pre9, hits give low values 1.02 | locus YGR229C, strain SMI1, hits give low values 1.01 | locus YGR252W, strain gcn5, hits give low values 1.03 | locus YHR013C, strain ard1, hits give low values 0.99 | locus YHR027C, strain rpn1, hits give low values 0.977 | locus YHR030C, strain SLT2, hits give low values 1.01 and 1.02 | locus YHR079C, strain IRE1 (second series), hits give low values 1.02 | locus YHR079C, strain IRE1, hits give low values 0.988 | locus YHR094C, strain hxt1, hits give low values 1.02 | locus YHR129C, strain ARP1, hits give low values 1 | locus YHR142W, strain chs7, hits give low values 0.949 | locus YHR200W, strain rpn10, hits give low values 1.03 | locus YIL066C, strain RNR3, hits give low values 1.01 | locus YIL073C, strain SPO22, hits give low values 1.09 | locus YIL125W, strain kgd1, hits give low values 1.01 | locus YIR030C, strain dcg1, hits give low values 1.02 | locus YJL092W, strain hpr5, hits give low values 0.968 | locus YJL095W, strain BCK1 (second series), hits give low values 0.987 | locus YJL095W, strain BCK1, hits give low values 1.01 and 0.997 | locus YJL115W, strain asf1, hits give low values 0.962 | locus YJL129C, strain trk1, hits give low values 0.979 | locus YJL134W, strain LCB3, hits give low values 1.01 | locus YJL154C, strain vps35, hits give low values 0.967 | locus YJL164C, strain tpk1, hits give low values 0.972 | locus YJL166W, strain qcr8, hits give low values 1 | locus YJL168C, strain set2, hits give low values 1.02 | locus YJL187C, strain SWE1 (second series), hits give low values 1.01 | locus YJL187C, strain SWE1, hits give low values 0.981 | locus YJR043C, strain POL32, hits give low values 1.01 | locus YJR066W, strain TOR1, hits give low values 0.93
